Hits are enriched below; roughly 3.3% of the tested compounds scored in any of these assays.
H9c2 protect: myocardial damage modulation in H9c2 cells; protection from H2O2 cell death, % at 20 µM; H9c2 cardiomyocytes, H2O2 injury protection, ATPLite, 2 h; actives 0.63% (n = 360,000);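 active means compounds giving at least 50% protection of heart cells from peroxide-induced death in the single-dose screen, raw or plate-pattern-corrected value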
PHOSPHO1 inh: inhibitors of human PHOSPHO1 phosphatase | Q8TCT1 | recombinant PHOSPHO1, absorbance phosphatase assay | inhibition, % at 13.3 µM | actives 1.1% (n = 290,000) | AID 1565; in the data active means inhibition above about 60%
Target sequence (Q8TCT1 whole entry, looked up): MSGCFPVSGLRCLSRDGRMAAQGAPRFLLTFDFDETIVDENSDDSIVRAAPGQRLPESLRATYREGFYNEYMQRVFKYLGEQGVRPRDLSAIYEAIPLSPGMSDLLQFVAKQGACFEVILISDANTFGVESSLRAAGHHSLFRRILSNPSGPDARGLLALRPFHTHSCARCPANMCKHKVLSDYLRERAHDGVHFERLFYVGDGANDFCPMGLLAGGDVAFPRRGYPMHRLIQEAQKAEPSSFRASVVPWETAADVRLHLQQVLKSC
Calb FLC: C. albicans growth modulation with fluconazole | growth inhibition, % (concentration not given with the values) | AID 1979 | C. albicans CaCi-2 (fluconazole-resistant clinical isolate) + fluconazole, Alamar Blue growth, 48 h | actives 0.57% (n = 300,000);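 active means growth inhibition above about 58% in most replicates, limit read from the data, passing the limit was not always enough; inconclusive means exactly half the replicates above a set limit; inactive means most replicates below a set limit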;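 further: all wells also contain fluconazole at 8 µg/ml as a sub-toxic cotreatment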
KCC2 mod: modulators of human KCC2 chloride dependent transport; Q9H2X9; KCC2 cells, thallium flux FluoZin-2 fluorescence; B-score of Tl+ flux slope (higher = more flux/activation; lower = inhibition) at 10 µM; actives 2.2% (n = 190,000); AID 1456;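 active means thallium flux slope and its plate-corrected score both differing from the plate sample mean at a set confidence after two filtering rounds, in either direction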;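 further: slope of fluorescence scaled to starting intensity during 10 to 20 s after thallium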
Efflux pump inh: inhibitors of Candida antifungal efflux pumps expressed in yeast; AID 485275; S. cerevisiae Candida pump triplex, Nile Red efflux; inhibition, % at 10 µM; actives 0.44% (n = 330,000);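 active means plate passing quality check with inhibition over a set limit, or well fluorescence over plate mean plus 4 SD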;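 further: Nile Red retained in pooled yeast measured as flow cytometry median fluorescence; higher means more Nile Red kept so more efflux inhibition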
Large screens that a line does not name were inactive; ! = repeats disagree.

OC/C(Br)=C(\Br)CO	none (no result: PHOSPHO1 inh, Calb FLC, KCC2 mod)
Cc1nnc(NS(=O)(=O)c2ccc(F)cc2)s1	none (no result: PHOSPHO1 inh, Calb FLC, KCC2 mod, Efflux pump inh)
CCOc1ccc2nc3cc(NCc4ccc(OC)cc4)ccc3c(N)c2c1	Calb FLC 102 (no result: KCC2 mod)
O=C1c2ccccc2C(=O)c2c1cccc2N1CCCC1	Calb FLC 80.3
CCCCC(=O)N1CCN(c2nc3ccc(OCC)cc3s2)CC1	none (no result: KCC2 mod)
Cc1ccccc1OCC(O)Cn1c(SC(C)C)nc2c1c(=O)[nH]c(=O)n2C (centres undefined)	PHOSPHO1 inh 91.4
CC1=NN(c2ccccc2)C(=O)/C1=C/c1c(O)n(-c2ccc(F)c(Cl)c2)[nH]c1=O	KCC2 mod -8.3 (no result: H9c2 protect)
CC(C)(C)c1ccc(C(=O)NC(=S)NNC(=O)c2cccs2)cc1	KCC2 mod 57
CCOC(=O)C1=C(COC(=O)c2cccc(Br)c2)NC(=O)NC1C (centres undefined)	none (no result: PHOSPHO1 inh, KCC2 mod)
CSc1ccc(CN2CCC2(C)C(=O)Nc2cnc3ccccc3c2)cc1 (centres undefined)	none (no result: PHOSPHO1 inh, Calb FLC, KCC2 mod, Efflux pump inh)
O=C(COC(=O)CNC(=O)c1ccccc1)NCc1ccc2c(c1)OCO2	none (no result: PHOSPHO1 inh, Calb FLC, KCC2 mod)
COc1ccc(OCC(O)Cn2c(Br)nc3c2c(=O)[nH]c(=O)n3C)cc1 (centres undefined)	H9c2 protect 53.6
COc1cccc(-c2nnn(CC(=O)N3CCC(C)CC3)n2)c1	none (no result: KCC2 mod)
CCOC(=O)c1c(NS(=O)(=O)c2ccc(Br)cc2)sc2c1CCC2	KCC2 mod 118 (no result: PHOSPHO1 inh)
O=C(c1ccc(F)cc1)N1CCC(c2ccccc2)C1 (centres undefined)	none
Cc1cn2c(=O)c(C(=O)N3CCN(c4ccccc4Cl)CC3)cnc2s1	none (no result: PHOSPHO1 inh, KCC2 mod)
N#Cc1ccc(CN2CCN(C(=O)c3cc(C4CC4)nn3-c3ccccc3)CC2)cc1	none (no result: PHOSPHO1 inh, Calb FLC, KCC2 mod)
Cc1nc(-c2ccc(C(=O)Nc3cc(S(N)(=O)=O)ccc3C)cc2)cs1	none (no result: KCC2 mod)
CCN(CC)C(=O)NC1CCCCCCC1	PHOSPHO1 inh 60.0
Cn1c(=O)[nH]c(=O)c2c1nc(Br)n2CC(O)COc1ccc(Cl)cc1 (centres undefined)	H9c2 protect 92.2
C/C(=C\c1ccccc1)C(=O)Nc1ccc(Cl)cn1	none (no result: KCC2 mod)
CCOC(=O)c1cc(S(=O)(=O)NC2CCC(C)CC2)cn1C (centres undefined)	PHOSPHO1 inh 64.0 (no result: KCC2 mod)
Cc1cc(C(=O)CSc2nn3c(=O)c(C(C)(C)C)nnc3s2)c(C)n1-c1ccc(F)cc1	PHOSPHO1 inh 102.5
COc1ccc(Nc2oc(COc3ccc(OC)cc3)nc2C#N)cc1	none
O=C1OC(CO)CN1Cc1ccccc1 (centres undefined)	none (no result: KCC2 mod)
CCOC(=O)C1(C)/C(=N/Nc2cccc(Cl)c2)C(=O)C(=O)N1c1ccccc1 (centres undefined)	none
O=S(=O)(Nc1nc2ccccc2nc1NCC1CCCO1)c1cccc(Cl)c1 (centres undefined)	none
CC(=O)Cc1nsc(Nc2ccc(Cl)cc2)n1	Calb FLC 118 (no result: KCC2 mod)
Cc1ccccc1Nc1nnc(SCc2cc([N+](=O)[O-])cc3c2OCOC3)s1	PHOSPHO1 inh 90
CN(C)S(=O)(=O)c1cccc(NC(=S)N/N=C/c2cc(Br)ccc2O)c1	Calb FLC 81
COc1ccccc1Nc1nc(-c2sc(NC(=O)c3ccco3)nc2C)cs1	PHOSPHO1 inh 86.5
Cc1[nH]c2ccccc2c1C(=O)C(=O)N1CCN(c2ccccc2)CC1	none (no result: KCC2 mod)
CCOc1ccc(OCCOC(=O)CN(C)S(=O)(=O)c2ccc(NC(C)=O)cc2)cc1	none (no result: PHOSPHO1 inh, KCC2 mod)
O=c1cc(CN2CCN(S(=O)(=O)c3cccc(Cl)c3)CC2)c2ccc(O)cc2o1	H9c2 protect 54 (no result: PHOSPHO1 inh, Calb FLC, KCC2 mod)
Cc1cccc(C(=O)NC(=S)NNC(=O)c2ccc(Cl)cc2)c1	KCC2 mod 42
OC1CCN(c2c3c(nc4cc(-c5cccc(F)c5)nn24)CCCC3)CC1	H9c2 protect 59.3
Cc1ccc(-c2ccc(/C=N/n3cnnc3)o2)cc1Cl	none
COc1ccc(C(=O)NCC(=O)OCC(=O)NC2CCCCCC2)cc1	none (no result: PHOSPHO1 inh, Calb FLC, KCC2 mod)
O=C(CCc1nc2ccccc2c(=O)[nH]1)NNC(=O)COc1cccc(F)c1	H9c2 protect 96.4 (no result: PHOSPHO1 inh, Calb FLC, KCC2 mod)
COc1ccc(-c2noc(Cn3cc(S(=O)(=O)N4CCCC4)ccc3=O)n2)cc1	none (no result: PHOSPHO1 inh, Calb FLC, KCC2 mod)
CC(C)Oc1ccc(N2CC(C(=O)NC3=NCCS3)CC2=O)cc1 (centres undefined)	PHOSPHO1 inh 64
Cc1ccc(-n2nc3c(=O)n(CCCC(=O)NCc4ccco4)nc(C)c3c2C)cc1	PHOSPHO1 inh 64 (no result: KCC2 mod)
COC(=O)c1ccccc1NC(=O)C(=O)NCc1ccncc1	PHOSPHO1 inh 66
Cc1cccc(OCC(=O)NCC(=O)N/N=C/c2cc(Br)cc(Br)c2O)c1	H9c2 protect 59.2 (no result: KCC2 mod)
O=C(O)CSc1ncnc2sc(-c3ccccc3)cc12	none
O=c1c2cccnc2[nH]c(=S)n1Cc1ccccc1	KCC2 mod 5.5
CCCCCCCCC(=O)N/N=C(\C)c1ccco1	none
C=CCc1cccc(/C=N/NC(=O)c2ccccc2Br)c1O	H9c2 protect 51
CC1=C(C(=O)Nc2ccccc2)C(c2ccncc2)C(C#N)=C(SCC(=O)Nc2ccccc2)N1 (centres undefined)	PHOSPHO1 inh 70.8
CN(C)C(=O)COC(=O)c1ccccc1Sc1ccccc1C#N	PHOSPHO1 inh 68
COc1cc(C2NC(=O)NC(c3ccccc3)=C2C(C)=O)cc([N+](=O)[O-])c1O (centres undefined)	none
O=C(CNC(=O)c1cccs1)NCC(=O)OCc1ccccc1Cl	none
O=S(=O)(Nc1cccc2nsnc12)c1ccccc1	none
CCOc1ccccc1NC(=O)C(=O)N/N=C/c1cc(Br)ccc1O	H9c2 protect 57, Calb FLC 108
O=C(COc1cccc(F)c1)Nc1nc(-c2ccccn2)cs1	H9c2 protect 58.7 (no result: PHOSPHO1 inh, Calb FLC, KCC2 mod, Efflux pump inh)
Nc1ncnc2c1cnn2-c1ccccc1	none
CN(CC(=O)Nc1ccc(F)cc1)C(=O)Cn1cnc2ccc(Cl)cc2c1=O	none (no result: PHOSPHO1 inh, Calb FLC, KCC2 mod)
COC(=O)c1cc(C)sc1NC(=O)c1cccnc1	Calb FLC 110.0
COC(=O)c1ccc2c(c1)S(=O)(=O)NC(=NCc1ccco1)S2	PHOSPHO1 inh 75
Cc1ccc([C@@H]2CC=C(C(=O)O)[C@H](c3ccc(Cl)cc3)N2S(=O)(=O)c2ccccc2C)cc1	none (no result: PHOSPHO1 inh, Calb FLC, KCC2 mod)
Cc1ccc(S(=O)(=O)c2ncccc2[N+](=O)[O-])cc1	Calb FLC 108 (no result: KCC2 mod)
COc1cc(C(=O)N/N=C(\C)c2ccccn2)cc(OC)c1OC	H9c2 protect 58 (no result: KCC2 mod)
COCCN(C(=O)COC(=O)c1cccs1)c1c(N)n(Cc2ccccc2)c(=O)[nH]c1=O	none (no result: KCC2 mod)
CCCNC(=O)C(Cc1ccccc1C)NC(=O)c1ccc(C(F)(F)F)cc1 (centres undefined)	none (no result: PHOSPHO1 inh, Calb FLC, KCC2 mod)
Cc1cc(-c2nc3c4c5c(sc4[nH]c(=O)n3n2)CCC5)c(C)o1	PHOSPHO1 inh 80.2
COc1ccc(Cl)cc1-c1nc(SCC(=O)N(C)C2CCS(=O)(=O)C2)n[nH]1 (centres undefined)	none (no result: PHOSPHO1 inh, Calb FLC, KCC2 mod)
Cc1cn(CC(=O)N(C)Cc2ccco2)c(=O)[nH]c1=O	none (no result: PHOSPHO1 inh, Calb FLC, KCC2 mod, Efflux pump inh)
CCCCC(=O)Nc1nc(C)c(-c2csc(Nc3ccccc3OC)n2)s1	PHOSPHO1 inh 93.8
CCCCn1c(N)c(N(CC)C(=O)c2ccccc2F)c(=O)[nH]c1=O	none (no result: KCC2 mod)
O=C(CNC(=O)c1ccc(Cl)cc1Cl)OC1CCCCC1=O (centres undefined)	none (no result: PHOSPHO1 inh, Calb FLC, KCC2 mod)
